Measurements as given in PubChem BioAssay (NCI).
About 83,000 compounds went through this panel and 20% of them were active in at least one assay; those are over-represented in the sample as a whole.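 Step 1: grow cells in 96-well plates. Step 2: add test compound at a single concentration. Step 3: incubate 48 h. Step 4: record percent growth.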 Active and inactive are the calls of the source. How the source made its calls: active means growth percent below 10; inactive means the rest.

Each compound was assayed on MDA-MB-468 breast (assay: NCI-60 one-dose screen, 48 h (100 = growth as untreated, 0 = no growth, -100 = all killed)). Details: 10 µM unless noted.

| Structure (SMILES) | growth |
| --- | --- |
| COc1cc([C@@H]2c3cc4c(cc3C(O[C@@H]3O[C@@H]5CO[C@@H](c6cccs6)OC5[C@H](O)[C@H]3O)C3COC(=O)[C@@H]32)OCO4)cc(OC)c1O (stereo partly specified) | -58.9% (active) |
| O=C(/C=C(O)/C=C/c1cccc2[nH]ccc12)/C=C/c1cccc2[nH]ccc12 | 67.8% (inactive) |
| CC(Nc1c(C#N)cnc2ccc(-c3cncc(O)c3)cc12)c1ccccc1 (stereo unspecified) | -37% (active) |
| CCOC(=O)C1=CSC2=NC3=C(CCC/C3=C\c3ccc(Cl)cc3)C(c3ccc(Cl)cc3)N12 (stereo unspecified) | 84.9% (inactive) |
| Cc1ccc(NC(=O)c2cccc(CN3CCN(C)CC3)c2)cc1Oc1ccc(-c2[nH]nc3ncnc(N)c23)cc1 | 51.3% (inactive) |
| c1ccc(Cc2nn3cc(-c4ccccc4)nc3s2)cc1 | 101% (inactive) |
